Source: PubChem BioAssay (National Center for Advancing Translational Sciences (NCATS))
Giardia FBPA inh-1: Giardia lamblia aldolase inhibition; A8B2U2; purified Giardia FBPA; Potency, µM (doses to about 59.6 µM), actives largely listed as inhibitors; hit rate 0.71% among 290,000; AID 2451; also: nearly all actives have a fitted effect of over 55% in size
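40 nM FBPA preincubated 10 min at RT with compound (up to 57.5 uM final), then substrate plus GAPDH/TPI/NAD/arsenate coupling and diaphorase/resazurin added. Fluorescence read after 20 min at RT, 525/598 nm.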
CHX counter: counter-screen for Shiga toxin inhibitors: cycloheximide protein synthesis inhibition; max response, %; hit rate 12% among 300,000; cell reporter, cycloheximide protein synthesis inhibition counterscreen; in the data active = max response mostly above about 13%, no sharp cut-off; inactive = mostly below about 14%; also: read at 38.3 µM for the half of the compounds with a filed dose
NS1 inh: influenza NS1 inhibition; hit rate 0.4% among 270,000; Potency, µM (series often up to 46.1 µM); calls by dose curve; also: actives are rising curves; nearly all actives have a fitted effect of over 50% in size
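In this qHTS, NS1 from influenza A is expressed in budding yeast, where it slows growth. Cells are switched from glucose to 2% galactose medium (pH 6.0, -URA), treated with compound, and growth recovery is read at OD600.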
Shiga inhibitor: Shiga toxin inhibition | Vero cells, Shiga toxin protein synthesis inhibition reporter | inhibition, % at 38.7 µM | hit rate 9.2% among 290,000 | AID 2315; in the data active = inhibition mostly above about 28%, no sharp cut-off; inactive = mostly below about 43%
LmPK inhibitor: LmPK (Leishmania mexicana) enzyme inhibition. Q27686. purified LmPK, Kinase-Glo ATP luminescence, 1 h. Potency, µM (titrated, usually from 57.5 µM), most hits filed as inhibitors. hit rate 0.37% among 290,000. AID 1721
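Screened at intermediate enzyme activity to detect both inhibitors and activators: LmPK at 0.1 nM, with a 0.5 nM enzyme column as activation reference. PEP 0.5 mM, ADP 0.1 mM; ATP detected by luminescence after 1 h.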
Giardia growth: inhibitors of Giardia lamblia growth | Potency, µM (series often up to 57.5 µM), usual class: inhibitors | hit rate 5% among 1,500 | Giardia lamblia trophozoite growth inhibition | AID 2785 | shares compounds with Giardia FBPA inh-1;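 also: trophozoites exposed to compound for 48 h at 37 °C; nearly all actives have a fitted effect of over 70% in size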
Mammalian tox: toxic to mammalian cells in Giardia aldolase counter-screen | shares compounds with Giardia FBPA inh-1 | mammalian cell viability counter-screen, qHTS | Potency, µM (top dose mostly 57.5 µM), actives largely listed as inhibitors | hit rate 4% among 1,500;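 also: Chinese hamster ovary cells used as mammalian cytotoxicity surrogate; viability measured as cellular ATP by luminescence; compound exposure lasted 48 h before reading; nearly all actives have a fitted effect of over 60% in size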
Giardia FBPA inh-2: confirmation of Giardia fructose-bisphosphate aldolase inhibitors; shares compounds with Giardia FBPA inh-1; purified Giardia aldolase enzyme activity, qHTS; Potency, µM (series often up to 57.5 µM), hits mostly inhibitors; hit rate 5% among 1,500; also: nearly all actives have a fitted effect of over 45% in size
Rabbit FBPA inh: rabbit FBP aldolase inhibition by Giardia aldolase hits | hit rate 4% among 1,500 | Potency, µM (top dose mostly 57.5 µM), most hits filed as inhibitors | AID 2794 | Rabbit muscle FBPA enzyme inhibition, selectivity counter-screen | shares compounds with Giardia FBPA inh-1; also: nearly all actives have a fitted effect of over 60% in size
Target sequence (P00883 whole entry, looked up): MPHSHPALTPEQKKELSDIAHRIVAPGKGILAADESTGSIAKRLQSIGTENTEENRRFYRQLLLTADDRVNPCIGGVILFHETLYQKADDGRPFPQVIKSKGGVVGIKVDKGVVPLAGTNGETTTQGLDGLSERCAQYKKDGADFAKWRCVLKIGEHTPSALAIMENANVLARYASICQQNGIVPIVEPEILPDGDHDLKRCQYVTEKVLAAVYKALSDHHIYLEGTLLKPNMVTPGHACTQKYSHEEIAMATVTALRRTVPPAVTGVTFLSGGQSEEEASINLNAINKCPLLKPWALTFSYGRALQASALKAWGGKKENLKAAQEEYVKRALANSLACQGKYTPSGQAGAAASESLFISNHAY
GAPDH counter: GAPDH inhibition flagged for Giardia aldolase hits | shares compounds with Giardia FBPA inh-1 | GAPDH coupling enzyme counterscreen, biochemical, qHTS | Potency, µM (series often up to 57.5 µM), hits mostly inhibitors | hit rate 6% among 1,500 | AID 2795; also: nearly all actives have a fitted effect of over 55% in size
A number is an active result; . = inactive; ? = inconclusive; / = not tested or not shown; [ ] = another dose, or the depositor's remark. An excerpt weighted towards active compounds, which were near 14% of everything screened. Unless noted, calls follow the shape of the dose curve; as a rule, active = well fitted curve in the direction sought with a large enough effect; inconclusive = small, poorly fitted or top-dose-only effect, or another doubt; inactive = no such curve, though single readings can be large; an effect the other way counts as inactive or inconclusive.

SMILES | Giardia FBPA inh-1 | CHX counter | NS1 inh | Shiga inhibitor | LmPK inhibitor | Giardia growth | Mammalian tox | Giardia FBPA inh-2 | Rabbit FBPA inh | GAPDH counter
O=C(O)CCCCCN1C(=O)/C(=C\c2ccc(-c3ccc(Cl)cc3)o2)SC1=S | 15.8µM | . | . | . | . | .[10.4 µM] | . | . | . | .
O=C(c1ccc2c(=O)n(C3CCCC3)c(=S)[nH]c2c1)N1CCCCCC1 | 17.7µM | . | / | . | . | .[10.4 µM] | . | . | . | .
O=[N+]([O-])c1ccccc1C1Nc2cccc3cccc(c23)N1 | ? | . | . | . | . | 10µM | . | ? | . | ?
O=C(NCc1ccc(Cl)cc1)C(=O)NCC1OCCN1S(=O)(=O)c1cc(F)ccc1F (centres undefined) | / | . | . | . | . | / | / | / | / | /
CN(CCCCCCN(C)Cc1ccccc1O)Cc1ccccc1O | 28.2µM | . | . | . | . | ? | . | . | . | .
CCC1OC2(C)C(O)C(/C=C/C=C/C=C/c3oc(=O)cc(OC)c3C)OC1(C)C2OC(C)=O (centres undefined) | . | . | / | . | / | / | / | / | / | /
CCCCn1cnc2c(=S)nc(N)[nH]c21 | 7.06µM | . | . | . | . | . | . | . | . | .
COc1ccc(-c2csc(N(CCCN(C)C)C(=O)c3ccccc3F)n2)cc1 | 28.2µM | . | . | . | . | . | . | . | . | .
COc1ccc(-c2cc(-c3ccco3)[nH]c(=O)c2C#N)cc1 | 19.9µM | . | ? | . | . | . | . | . | . | .
CO/N=C/C(C#N)c1ncc(C(F)(F)F)cc1Cl (centres undefined) | 19.9µM | . | . | . | . | ? | . | . | . | .
CSc1ncnc2c1ncn2CC(=O)[C@H]1CC[C@H]2[C@H]3CCC4=CC(=O)CC[C@@]4(C)[C@@H]3CC[C@@]12C | / | / | . | / | / | / | / | / | / | /
CN(/N=C/c1cc(Br)cc(Br)c1O)c1cccc(C(F)(F)F)n1 | . | . | . | . | . | / | / | / | / | /
COc1ccc(N2Cc3ccccc3C2=NC(=O)c2cccc([N+](=O)[O-])c2)cc1 | . | . | . | . | . | / | / | / | / | /
O=C(NN1C(=O)/C(=C/C=C/c2ccco2)SC1=S)c1ccncc1 | 7.06µM | . | . | . | . | . | . | ? | ? | .
O=C(NC(=S)N1CCN(c2ccc(O)cc2)CC1)c1cccs1 | 12.6µM | 23.6 | . | 83.9 | . | . | . | . | . | .
CCN(CC)S(=O)(=O)c1ccc(C(=O)NC(=S)N(CCC#N)Cc2cccnc2)cc1 | 12.6µM | . | / | . | . | ? | . | . | . | .
Cc1ccc2c(=O)cc(C(=O)Nc3ccc(S(=O)(=O)Nc4onc(C)c4C)cc3)oc2c1 | . | . | . | . | . | / | / | / | / | /
Cc1nn(-c2ccccc2)c(C)c1/C=N/NC(=O)c1cc(-c2ccc(Br)s2)[nH]n1 | . | . | . | . | . | / | / | / | / | /
COC(=O)C/C=C\[C@@H](C)[C@@H](/C=N\O[C@@H](C)CN1CCCc2nc(C)c(C)cc21)NS(=O)(=O)c1ccc(C)cc1 | .[12.9 µM] | / | / | / | / | / | / | / | / | /
CC(C)c1ccc(O)c(O)c(=O)c1 (tested in a mixture with another compound) | / | / | . | / | / | / | / | / | / | /
Cc1ccc(NC(=O)CNCc2ccccc2Cl)cc1S(=O)(=O)N(C)C | 22µM | 40 | . | 58 | . | ? | . | . | . | .
CCc1ccc(OCC(=O)Nc2nnc(-c3ccco3)s2)cc1 | . | . | . | . | . | / | / | / | / | /
Cc1cc(SCNC(=O)c2ccccc2)ncn1 | 14.1µM | . | . | . | . | ? | . | . | . | .
COc1cc(C2NC(=O)C(C#N)=C(Nc3cccc(C)c3)S2)ccc1O (centres undefined) | 14.1µM | . | . | . | . | .[10.4 µM] | . | . | . | .
CN(C)S(=O)(=O)c1cccc(C(=O)NC(=S)N(CCC#N)Cc2cccnc2)c1 | 5.61µM | . | / | . | . | . | . | . | . | .
O=C(NC(=S)NCc1ccccc1)c1ccc(Br)o1 | / | . | . | . | . | / | / | / | / | /
O=C(O)c1ccc2cccnc2c1O | 19.9µM | . | . | . | . | . | . | ? | . | .
